Values joined by “and” are separate entries in the source; they are usually repeats but may differ in a detail not shown here. Equal values may be shown once. Records with an inconclusive call do not appear. More than one record can exist for a structure, and the calls need not agree. Active and inactive are the calls of the source. The calls were made as follows: active = hit-call score of the fitted dose curve at least 0.9, where 1 is the maximum; inconclusive = response in the unintended direction; inactive = score below 0.9.
biological target: Cellular tumor antigen p53 (Homo sapiens) (UniProt P04637); experiment: TOX21_p53_BLA_p2_ratio: Tox21 HCT-116 p53 Agonism Beta-lactamase Assay, Ratio, Phase 2 (AID 2283592)
Sequence (P04637 whole entry, looked up, the tested form may be a part): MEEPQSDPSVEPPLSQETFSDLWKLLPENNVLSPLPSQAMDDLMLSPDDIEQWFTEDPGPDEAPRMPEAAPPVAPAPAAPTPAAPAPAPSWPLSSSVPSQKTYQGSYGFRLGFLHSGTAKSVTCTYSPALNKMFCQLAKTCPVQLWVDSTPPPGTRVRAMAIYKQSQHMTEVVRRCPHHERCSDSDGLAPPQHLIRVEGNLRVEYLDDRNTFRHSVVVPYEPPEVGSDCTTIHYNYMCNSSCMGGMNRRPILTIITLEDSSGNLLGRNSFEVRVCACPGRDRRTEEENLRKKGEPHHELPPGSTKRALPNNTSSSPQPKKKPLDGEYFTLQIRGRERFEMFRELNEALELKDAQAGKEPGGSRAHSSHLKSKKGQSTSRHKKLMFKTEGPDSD
From the text: TOX21_p53_BLA_p2 is a cell-based, single-readout assay that uses HCT116, a human intestinal cell line, […] in a 1536-well plate.TOX21_p53_BLA_p2_ratio is an assay readout measuring reporter gene via receptor activity and designed using inducible reporter (beta lactamase induction) detected with GAL4 b-lactamase reporter gene. The signal is derived from the ratio of cleaved (ch2) to uncleaved (ch1) reporter gene substrate used as the measure of target activity.Data from the assay component TOX21_p53_BLA_p2_ratio was analyzed into 1 assay endpoint. This assay endpoint, TOX21_p53_BLA_p2_ratio, was analyzed in the positive analysis fitting direction relative to DMSO as the negative control and baseline of activity. Using a type of inducible reporter, gain-of-signal activity can be used to understand changes in the reporter gene as they relate to the gene TP53. Furthermore, this assay endpoint can be referred to as a primary readout, because this assay has produced multiple assay endpoints and this ratio serves a reporter gene function to understand target activity. To generalize the intended target to other relatable targets, this assay endpoint is annotated to the DNA binding intended target family, where the subfamily is tumor suppressor.
Thawing Method: Place 14 mL of pre-warmed thaw medium into a 15 mL of conical tub. Remove the vial of cells to be thawed from liquid nitrogen and thaw rapidly by placing at 37C in a water bath with gentle agitation for 1-2 minutes. Decontaminate the vial by wiping with 70% ethanol before opening in a biological safety cabinet. Transfer the vial contents drop-wise into 14 mL of thaw medium in a sterile 15-mL conical tub. Centrifuge cells at 900 rpm for 4 minutes and resuspend in thaw medium. Transfer contents to the T75 tissue culture flask containing Thaw Medium and place flask in a humidified 37C/5% CO2 incubator. Switch to growth medium at first passage.Propagation Method: Aspirate medium, rinse once in DPBS, add 0.25% Trypsin/EDTA and swirl to coat the cell evenly. Add an equal volume of Growth Medium to inactivate Trypsin after 2-3 minutes incubation at 37C. Centrifuge cells at 900 rpm for 4 minutes and resuspend in growth medium. Cell should be passage or fed at least twice a week.Assay Protocol: Harvest cells from culture in growth medium and resuspend in assay medium. 2.2 Dispense 4000 cells/5 uL/well into 1536-well black/clear bottom plates using a Multidrop dispenser. After the cells were incubated at 37C for 5 hours, 23 nL of compounds dissolved in DMSO were transferred to the assay plate by a PinTool resulting in a 217-fold dilution. Incubate the plates for 16 hours at 37C, 5% CO2. Add 1 uL of 6X LiveBLAzer FRET B/G (CCF4-AM) Substrate Mixture to each well using a BioRAPTR dispenser and incubate the plates at room temperature for 2 hours. Measure fluorescence intensity at 460 and 530 nm emission and 405 nm excitation by an Envision detector. Data is expressed as the ratio of 460nm/530nm emissions. Add 4 uL of Cell-titer Glo to each well using BioRAPTR and incubate the plates at room temperature for 2 hours. Measure fluorescence intensity by a VewLux plate reader.

| SMILES | outcome | AC50 |
| --- | --- | --- |
| CCCCCCCCCCCCCN1CC(C)OC(C)C1 (stereo not given) | inactive | – |
| Nc1ccc(Cl)cc1N | inactive | – |
| Clc1ccc(C(c2ccc(Cl)cc2)C(Cl)(Cl)Cl)cc1 | inactive | 60.7 µM (active) and 31.1 µM (active) |
| O=C1CCCO1 | inactive | – |
| O=P(OCCCl)(OCCCl)OCCCl | inactive | – |
| c1ccc2c(c1)oc1ccccc12 | inactive | – |
| CN(C)C(=O)Nc1ccc(Cl)cc1 | inactive | – |
| CNC(=O)Oc1cccc2c1OC(C)(C)C2 | inactive | – |
| COP(=S)(OC)SCN1C(=O)c2ccccc2C1=O | inactive | – |
| Nc1ccc(N=Nc2ccccc2)cc1 | inactive | – |
| Brc1ccc(Oc2ccccc2)cc1 | inactive | – |
| COC(=O)Nc1nc2ccccc2[nH]1 | – | 10.1 µM (active) and 7.91 µM (active) |
| CCCCC(CC)COC(=O)c1ccc(C(=O)OCC(CC)CCCC)c(C(=O)OCC(CC)CCCC)c1 (stereo not given) | inactive | – |
| CCN(CC)N=O | inactive | – |
| CCCCOC(=O)c1ccccc1C(=O)OCc1ccccc1 | inactive | – |
| CC(C)(C)C(O)(CCc1ccc(Cl)cc1)Cn1cncn1 (stereo not given) | inactive | – |
| [As]#[In] | inactive | – |
| CC(O)CCO (stereo not given) | inactive | – |

| SMILES | outcome | AC50 |
| --- | --- | --- |
| c1ccc2c(c1)-c1cccc3cccc-2c13 | inactive | – |
| CS(=O)(=O)NC(=O)c1cc(Oc2ccc(C(F)(F)F)cc2Cl)ccc1[N+](=O)[O-] | inactive | – |
| Oc1ccccc1Cl | inactive | – |
| Cc1cc(N=Nc2ccccc2C)ccc1N | inactive | 73.1 µM (active) |
| ClC1=C(Cl)[C@]2(Cl)[C@H]3[C@H]([C@@H]4C=C[C@H]3C4)[C@@]1(Cl)C2(Cl)Cl | inactive | – |
| Clc1ccc(C(c2ccc(Cl)cc2)C(Cl)Cl)cc1 | inactive | 68 µM (active) |
| CN(C)c1ccccc1 | inactive | – |
| Nc1ccc([N+](=O)[O-])cc1 | inactive | – |
| Nc1ccc(Oc2ccc(N)cc2)cc1 | inactive | – |
| ClCCOCCCl | inactive | – |
| C[N+](C)(C)CC1CO1 (stereo not given) | inactive | – |
| COC(=O)c1ccccc1N | inactive | – |
| ClC1=C(Cl)C2(Cl)C3C(Cl)C=CC3C1(Cl)C2(Cl)Cl (stereo not given) | inactive | – |
| CCCCCCCCn1sccc1=O | inactive | 20.8 µM (active) |
| O=C(N[C@H](c1ccccc1)[C@@H]1CN2CCC1CC2)c1c(Cl)ccc(C(F)(F)F)c1Cl | inactive | – |
| O=Cc1ccco1 | inactive | – |
| c1ccc(NNc2ccccc2)cc1 | inactive | – |
| CCN(CC)CCO | inactive | – |

Reference: PubChem BioAssay (EPA / NIEHS)
